# High-throughput results (PubChem BioAssay)
# Shiga inhibitor: Shiga toxin inhibition. inhibition, % at 38.7 µM. actives 9.2% (n = 290,000). Vero cells, Shiga toxin protein synthesis inhibition reporter. AID 2315; in the data active = inhibition mostly above about 28%, no sharp cut-off; inactive = mostly below about 43%; also: 0% is about no effect
# Cycloheximide cs: affects cycloheximide protein synthesis inhibition readout, counter-screen. cell reporter, cycloheximide protein synthesis inhibition counterscreen. max response, %. actives 12% (n = 300,000); in the data active = max response mostly above about 13%, no sharp cut-off; inactive = mostly below about 14%; also: read at 38.3 µM for the half of the compounds with a filed dose; 0% is about no effect
# SARS PLpro yeast: inhibitors of SARS-CoV papain-like protease in yeast; S. cerevisiae expressing SARS-CoV PLpro, growth rescue; Potency, µM (series often up to 32.9 µM), without a hit: at the highest dose activity, positive = growth rescue, hits mostly activators; actives 0.19% (n = 330,000); calls by dose curve; also: potency is read from the fitted curve at half-maximal effect; 0% is about no effect; nearly all actives have a fitted effect of over 55% in size
# Pf growth 96h: P. falciparum growth inhibition at 96 hour, primary screen for plastid delayed-death inhibitors | Potency, µM (top dose mostly 28.7 µM), for inactives: at the highest dose activity change, negative = inhibition, hits mostly inhibitors | actives 6.9% (n = 320,000) | P. falciparum luciferase reporter growth, 96 h; also: potency is read from the fitted curve at half-maximal effect; % is scaled to controls: 0 for no effect and ±100 for the full control effect
#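 Erythrocytes infected with luciferase-expressing P. falciparum were dispensed at 2% hematocrit and 0.05% parasitemia (final), then incubated with compounds 96 hours at 37 C in 5% CO2. Luminescence after detection reagent addition reported growth.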
# NS1 function inh: inhibitors of influenza NS1 protein function. Potency, µM (highest dose often 46.1 µM), inactives show top-dose activity, positive = more growth. actives 0.4% (n = 270,000). AID 2326; calls by dose curve; also: potency is read from the fitted curve at half-maximal effect; actives are rising curves; nearly all actives have a fitted effect of over 50% in size
#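 OD600 was taken as the measure of yeast growth restored by compound in an NS1-expressing S. cerevisiae strain. Cells had been washed out of glucose medium and diluted 1:100 into galactose -URA medium, pH 6.0.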
# Pf growth 48h: inhibits P. falciparum growth in the first generation, 48 h; P. falciparum luciferase growth in erythrocytes, 48 h; Potency, µM (titrated, usually from 28.7 µM), without a hit: at the highest dose activity change, negative = inhibition, usual class: inhibitors; actives 5.9% (n = 310,000); AID 504832; also: potency is read from the fitted curve at half-maximal effect; % is scaled to controls: 0 for no effect and ±100 for the full control effect
#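 Luciferase-expressing P. falciparum in infected erythrocytes (2% hematocrit, 0.1% parasitemia final) in RPMI 1640/0.5% Albumax were exposed to compound for 48 hours at 37 C, 5% CO2; growth read as luminescence.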
# Active calls of the source: *; ? = inconclusive; nt = no result given; [ ] = another dose, or the depositor's remark. Most compounds without a hit are left out; they make up all but 21% or so of the library. Unless noted, calls follow the shape of the dose curve; as a rule, active = well fitted inhibition curve with a large enough effect; inconclusive = small, poorly fitted or top-dose-only effect, or another doubt; inactive = no such curve, though single readings can be large or run the other way.
SMILES,Shiga inhibitor,Cycloheximide cs,SARS PLpro yeast,Pf growth 96h,NS1 function inh,Pf growth 48h
COc1ccc(N(Cc2cc3cc(OC)ccc3[nH]c2=O)S(=O)(=O)c2ccc(NC(C)=O)cc2)cc1,-16,-4,-10%,9.3µM*,-1%,2.3µM*
Nc1ncccc1C(=O)OCC(=O)N1CCN(S(=O)(=O)c2ccc(Cl)cc2)CC1,nt,nt,-2%,?,nt,-20%
COc1cc(NC(=O)COC(=O)c2ccc(C)c(S(=O)(=O)N3CCCCC3)c2)c(C)cc1[N+](=O)[O-],57*,72*,3%,?,?,6%
CCc1ccc(C(c2ccc(CC)cc2)C(Cl)Cl)cc1,nt,nt,4%,?,nt,?
N#Cc1ccc(/C=N/NC(=O)c2cc(-c3cccs3)nc3ccccc23)cc1,27,22*,-19%,?,-20%,?
CN(C(=O)c1cccs1)c1ccc(OCC(=O)N2CCC(C(N)=O)CC2)cc1,-9,-1,-2%,6%,nt,16%
Cc1ccccc1N1C(=O)C2CCCN2C1=S (stereo not given),nt,nt,3%,?,nt,?
Cc1cc(C)c2nc3c(c([C@H](O)C4CCCCN4)c2c1)CC/C3=C/c1ccc(Cl)cc1 (stereo not given in full),nt,nt,nt,nt,-15%,nt
Cc1cc(-c2nnc(-c3cc4ccccc4oc3=O)o2)c(C)n1-c1ccccc1,36,32*,3%,?,9%,?
CC1CCCN(C(=O)C2CCN(CC3CC=CCC3)CC2)C1 (stereo not given),40,-7,-2%,-23%,-12%,13%
O=C(O)C(Cc1ccccc1)N1C(=O)c2cccc3cccc(c23)C1=O (stereo not given),-3,1,0%,?,4%,8%
Cn1c2cc(Br)sc2c2cnn(Cc3c(F)cccc3F)c(=O)c21,nt,nt,-6%,1%,nt,25%
N#CC1=C(N)Oc2c(oc(CO)cc2=O)C12C(=O)Nc1ccc(Cl)cc12 (stereo not given),-7,1,1%,nt,-3%,17%
O=C(CSc1nnnn1-c1cccc(F)c1)NC1CCCCC1,nt,nt,0%,20%,nt,9%
Cc1ccccc1Cn1cc(NC(=O)c2cc3nc(-c4ccco4)cc(C(F)(F)F)n3n2)cn1,-9,1,-1%,50%,-53%,?
COc1ccc(NC(=O)c2cccc(NC(=O)C(C)C)c2)c([N+](=O)[O-])c1,22*,22*,-1%,?,0%,70%
Cc1ccc(C(=O)NCCNC(=O)c2ccco2)cc1C,-4,-3,-1%,20%,4%,9%
C[C@H](O)CC1=C[C@H](O)[C@@H](C)OC1=O,-11,-1,1%,57%,2%,3%
Cc1ccc(N(C(C)C(=O)Nc2cc(Cl)ccc2Oc2ccccc2)S(C)(=O)=O)cc1 (stereo not given),7,1,3%,7.4µM*,25%,4.7µM*
COc1cc(NS(=O)(=O)c2ccc(NC(=S)NC(=O)c3ccc(F)c(F)c3)cc2)nc(OC)n1,23,-3,-1%,24%,9%,1%
CCCN(CC(=O)Nc1ccccc1OC)C(=O)c1cccc(S(=O)(=O)NCc2ccccc2)c1,nt,nt,2%,10µM*,nt,?
COc1ccc2cc3cc(C(=O)NC4CC4)sc3nc2c1,57*,48*,0%,-19%,-20%,21%
Cc1ccc(S(=O)(=O)N2CCC(C(=O)NCCC3=CCCCC3)CC2)c(C)c1,nt,nt,-2%,?,nt,?
c1ccc(C[C@@H](Nc2cccnc2)c2ccccc2)cc1,nt,nt,nt,nt,-10%,nt
O=C(O)c1ccc(NCc2ccc(Br)cc2)cc1,7,7,1%,11%,-33%,75%
CC1(C)CC(=O)C2=C(C1)OC(N)=C(C#N)C2Cc1ccccc1 (stereo not given),-1,-1,-4%,-18%,1%,0%
[O-]/[N+](=C/c1ccco1)c1ccccc1,40,23*,-1%,?,-27%,15%
CCOC(=O)c1ccccc1NC(=O)CSc1nc(N)cc(N)n1,-6,-3,-21%,12µM*,17%,2%
C#CCOCCOCCOCCNc1nc(N2CCN(C(=O)CCCCCCCCCCNC(=O)Cn3cc(C[C@@H](C)O)nn3)CC2)nc(N2CCN(C(=O)CCCCCCCCCCNC(=O)[C@H](CCCN=C(N)N)n3cc(C[C@@H](C)CC)nn3)CC2)n1,nt,nt,3%,1µM*,nt,1.3µM*
